Assay outcomes from PubChem.
Hits are enriched below; roughly 3.4% of the tested compounds scored in any of these assays.
TEAD-YAP inh = TEAD-YAP interaction inhibition; HEK-TIYL cells, TEAD-Gal4/YAP UAS-luciferase luminescence; AID 1259422; inhibition, % at 9.12 µM; hit rate 1.4% among 640,000; in the data active = inhibition above about 32%
GPR151 ag = activators of human GPR151; PathHunter beta-arrestin GPR151 cells, luminescence; activation, % at 11.2 µM; hit rate 1% among 650,000; AID 1508602; in the data active = activation above about 4.9%
MITF primary = blocks human microphthalmia-associated transcription factor; hit rate 0.91% among 650,000; inhibition, % at 2.6 µM; AlphaScreen MITF homodimerization, bead proximity signal; AID 1259374; O75030; in the data active = inhibition above about 50%
FBW7 activator = human FBW7 E3 ligase activation, primary screen. hit rate 0.13% among 650,000. AID 1259310. AlphaScreen FBW7–phospho-cyclin E peptide binding, activator screen. normalized activity (activation), % at 26.1 µM; in the data active = normalized activity above about 1.9%;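 also: purified mutant Fbw7 with reduced substrate affinity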
Target sequence (Q969H0 whole entry, looked up): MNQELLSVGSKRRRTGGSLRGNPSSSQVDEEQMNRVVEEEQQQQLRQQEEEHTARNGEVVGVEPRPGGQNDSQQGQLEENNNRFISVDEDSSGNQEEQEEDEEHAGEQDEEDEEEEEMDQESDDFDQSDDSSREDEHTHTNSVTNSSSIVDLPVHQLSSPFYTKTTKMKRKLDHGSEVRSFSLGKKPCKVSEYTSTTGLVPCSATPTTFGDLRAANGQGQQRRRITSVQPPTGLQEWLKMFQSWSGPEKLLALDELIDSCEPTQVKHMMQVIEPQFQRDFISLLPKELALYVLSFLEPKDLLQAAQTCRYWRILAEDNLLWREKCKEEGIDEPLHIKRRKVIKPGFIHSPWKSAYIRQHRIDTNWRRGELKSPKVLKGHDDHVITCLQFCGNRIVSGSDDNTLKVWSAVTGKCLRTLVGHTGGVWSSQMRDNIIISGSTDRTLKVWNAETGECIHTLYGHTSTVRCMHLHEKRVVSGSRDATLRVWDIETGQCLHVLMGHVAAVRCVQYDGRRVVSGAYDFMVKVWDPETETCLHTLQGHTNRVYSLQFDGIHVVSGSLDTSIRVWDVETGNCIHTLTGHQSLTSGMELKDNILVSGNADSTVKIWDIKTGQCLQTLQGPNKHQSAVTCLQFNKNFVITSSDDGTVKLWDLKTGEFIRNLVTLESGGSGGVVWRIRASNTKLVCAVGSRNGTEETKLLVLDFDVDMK
GPR151 conf act = confirmation of human GPR151 activators; shares compounds with GPR151 ag; GPR151 PathHunter beta-arrestin cells, luminescence, 90 min; % of EA-reagent control over plate median; activation, % at 11.2 µM; 6,700 tested, under 10 active; AID 1508609;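 active = mean percent activation across replicates above the confirmation screen cutoff of 4.91%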
GPR119 counter = activates human GPR119 in a GPR151 counter-screen | hit rate 0.3% among 6,700 | activation, % at 11.2 µM | shares compounds with GPR151 ag | GPR119 PathHunter beta-arrestin cells, luminescence, 90 min; 0 = compound-well median, 100 = enzyme-acceptor control | AID 1508611;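 active = mean percent activation in the counterscreen above 29.09%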;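 also: counterscreen on off-target GPR119 to flag nonselective hits from the GPR151 activator screen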
Of the large screens only hits and unclear results are named; the others gave an inactive call (follow-up assays come after a bar, where shown).

CN(C)S(=O)(=O)c1cccc(C(=O)n2ncc(C#N)c2N)c1	GPR151 ag 5.3 | GPR151 conf act inactive | GPR119 counter inactive
N[C@@H]1CC[C@H](C(=O)Nc2ccc3[nH]ncc3c2)C1	none
CCOc1ccccc1CN1CCC(C(=O)NCc2ccc(C)cc2)CC1	none
CCC(C)(C)C1CCC(NC(=O)C(=O)Nc2ccccc2)CC1 (stereo unspecified)	GPR151 ag 6.3 | GPR151 conf act inactive | GPR119 counter inactive
CCOc1ccccc1NC(=O)Cn1c(C)c(C=O)c2ccccc21	none
COCCCNC(=O)NC(CCC(C)C)c1c(-n2cccc2)sc2c1CCN(C)C2 (stereo unspecified)	GPR151 ag 8.2 | GPR151 conf act inactive | GPR119 counter inactive
O=C(Nc1cccc([N+](=O)[O-])c1)c1ccco1	none
CCc1ccc(NC(=O)CSc2nc3ncccc3[nH]2)cc1	GPR151 ag 6.5 | GPR151 conf act inactive | GPR119 counter inactive
CCN(Cc1ccco1)C(=O)Cn1nc2n(Cc3ccccc3F)c3ccccc3n2c1=O	GPR151 ag 6.6 | GPR151 conf act inactive | GPR119 counter inactive
O=[N+]([O-])c1cc(S(=O)(=O)N2CCOCC2)ccc1Sc1nc2ccccc2s1	none
O=C(Nc1ccc(-c2cscn2)cc1)C1CCCN(Cc2ccncc2)C1 (stereo unspecified)	none
COc1cc(NC(=O)Nc2nnc(N3CCCCC3)s2)cc(OC)c1	GPR151 ag 5.3 | GPR151 conf act inactive | GPR119 counter inactive
COc1ccc(CNC(=O)c2cc(=O)[nH]c3c2c(C)nn3-c2ccccc2)cc1	none
COc1ccc2c(c1)nc(SCC(O)C(C)(C)C)n2C (stereo unspecified)	none
O=C(CC1(c2ccccc2)CC(=O)N(Cc2ccncc2)C1=O)N1CCCC1 (stereo unspecified)	none
Cc1sc(NC(=O)c2cc3ccccc3oc2=O)nc1-c1ccc(Br)cc1	GPR151 ag 7.4 | GPR151 conf act inactive | GPR119 counter inactive
O=C(Nc1cccc(-c2ccco2)c1)C1CCN(Cc2ccc3nonc3c2)CC1	none
Cc1sc2ncnc(NCC(C)O)c2c1C (stereo unspecified)	GPR151 ag 4.9 | GPR151 conf act inactive | GPR119 counter inactive
O=C(CCN1C(=O)/C(=C\c2cccs2)SC1=S)N1CCCC1	GPR151 ag 6.0 | GPR151 conf act inactive | GPR119 counter inactive
COc1ccc(OC(=O)COc2ccccc2Cl)cc1	GPR151 ag 7.8 | GPR151 conf act inactive | GPR119 counter inactive
N#C/C=C(\c1ccc(F)cc1)N1CCOCC1	GPR151 ag 8.4 | GPR151 conf act inactive | GPR119 counter inactive
COc1ccc(N2C(=O)CC(NCCNC(=O)c3ccc(Cl)cc3)C2=O)cc1 (stereo unspecified)	GPR151 ag 17.8 | GPR151 conf act inactive | GPR119 counter inactive
CCOc1ccccc1NC(=O)CCc1nnc2ccc(N3CCCC3)nn12	GPR151 ag 6.7 | GPR151 conf act inactive | GPR119 counter inactive
O=C(c1c(F)cccc1Cl)N(c1ccc(F)cc1)C1C=CS(=O)(=O)C1 (stereo unspecified)	GPR151 ag 7.2 | GPR151 conf act inactive | GPR119 counter inactive
O=C1N[C@@H](CC2CCCCC2)C(=O)N2CCN(C(=O)c3cc(F)c(F)cc3F)C[C@H]12	none
COc1cccc(C2=N/C(=C\c3cn(C(C)=O)c4ccccc34)C(=O)O2)c1	GPR151 ag 7.5 | GPR151 conf act inactive | GPR119 counter inactive
O=c1ccn([C@@H]2O[C@H](COP(=O)(O)OP(=O)(O)O)[C@@H](O)[C@H]2O)c(=O)[nH]1	GPR151 ag 5.1 | GPR151 conf act inactive | GPR119 counter inactive
COc1ccc(-c2nc(=S)c3c(n2Cc2ccco2)CCCC3)cc1	none
O=C(Cc1ccsc1)NCC1Cc2c(F)ccc(-c3ccncc3)c2O1 (stereo unspecified)	GPR151 ag 17 | GPR151 conf act inactive | GPR119 counter inactive
CCOc1ccc(NC(=O)COC(=O)C2CC(=O)N(c3ccc(C)cc3)C2)cc1 (stereo unspecified)	none
Cc1cc(OCC(=O)NCc2ccc(F)cc2)ccc1Cl	GPR151 ag 6.1 | GPR151 conf act inactive | GPR119 counter inactive
Cc1cc(Nc2ccc(Cl)cc2)nc(N)n1	none
CC1C2NC(=S)NC1(C)Oc1ccccc12 (stereo unspecified)	GPR151 ag 7.4 | GPR151 conf act inactive | GPR119 counter inactive
CCOC(=O)c1c(C2COc3ccccc3O2)csc1NC(=O)c1ccc(OC)c(OC)c1 (stereo unspecified)	none
COc1ccc(NC(=O)CCS(=O)(=O)c2ccc3c(c2)SCC(=O)N3)cc1Cl	GPR151 ag 5.2 | GPR151 conf act inactive | GPR119 counter inactive
CCCCN(CC)C(=O)c1c[nH]c2ccc(S(=O)(=O)N(C)c3ccc(Cl)cc3F)cc2c1=O	GPR151 ag 8.3 | GPR151 conf act inactive | GPR119 counter inactive
CCOc1ccc(/C=C2\SC(=S)N(C(CC)C(=O)O)C2=O)cc1 (stereo unspecified)	GPR151 ag 6.0 | GPR151 conf act inactive | GPR119 counter inactive
O=C(C1CC12CCN(Cc1nc3ccccc3[nH]1)CC2)N1CCN(c2ccccc2)CC1 (stereo unspecified)	none
CCc1ccccc1N(CC(=O)Nc1ccc(F)c(F)c1)S(C)(=O)=O	GPR151 ag 6.7 | GPR151 conf act inactive | GPR119 counter inactive
CSCCC(NCCC(O)c1ccccc1)C(=O)O (stereo unspecified)	none
CN1C(=O)/C(=c2\sc3n(c2=O)CCCN=3)c2ccccc21	none
CC1=NN(c2cccc(Cl)c2)C(=O)/C1=C/c1ccc(-c2ccccc2C(=O)O)o1	none
CC(C)(C)c1ccc(OCC(N)=O)c(Br)c1	GPR151 ag 5.9 | GPR151 conf act inactive | GPR119 counter inactive
Cn1c(Nc2nc(NCCOc3ccccc3)c3ncn(-c4ccsc4)c3n2)nc2ccccc21	none
CCc1ccccc1N(CC(=O)Nc1ccccc1SC)S(C)(=O)=O	GPR151 ag 5.6 | GPR151 conf act inactive | GPR119 counter inactive
O=S(=O)(c1ccc(Cl)cc1)N(CCCN1CCOCC1)Cc1cccs1	GPR151 ag 5.8 | GPR151 conf act inactive | GPR119 counter inactive
COc1ccc(C(=O)/C=C/Nc2ccc(Br)cc2)cc1OC	none
CCOC(=O)c1ccc(NC(=O)CN2C(=O)C(CC)SC(CC)C2=O)cc1 (stereo unspecified)	GPR151 ag 6.4 | GPR151 conf act inactive | GPR119 counter inactive
CN1CCC(N(C)CC(O)COCc2ccccc2F)CC1 (stereo unspecified)	none
CC(C)(C)NC(=O)c1ccccc1NS(=O)(=O)c1ccccc1	none
